High-throughput results (PubChem BioAssay)
Sampled rows, rich in hits. Any-hit rate of the full collection: about 20%.
Shiga toxin inh: inhibitors of Shiga toxin in Vero cells. Vero cells, Shiga toxin protein synthesis inhibition reporter. inhibition, % at 38.7 µM. hit rate 9.2% among 290,000. AID 2315; in the data active means inhibition mostly above about 28%, no sharp cut-off; inactive means mostly below about 43%; further: 0% is about no effect
HCMV antiviral: human cytomegalovirus inhibition. HFF cells, HCMV-luciferase reporter, 72 h; stronger effect = lower value. activity change, negative = inhibition, % at 57.5 µM. hit rate 4.5% among 410,000; in the data active means activity change below about -60%; inconclusive means no clear call, values can overlap the other calls; inactive means above about -39%; further: on the % scale 0 is the no-effect control and ±100 the full control effect
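Steps: HFFs plated, 16 h 37C; compounds added; HCMV-luciferase added to MOI 1 PFU/cell; 72 h 37C; OneGlo reagent, 5 min room temperature; luminescence read, normalized to controls.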
Pf growth 48h: P. falciparum growth inhibition at 48 hours (one generation) | P. falciparum luciferase growth in erythrocytes, 48 h | Potency, µM (series often up to 28.7 µM), inactives show at the top dose activity change, negative = inhibition, most hits filed as inhibitors | hit rate 5.9% among 310,000; further: potency means the concentration at half of the fitted maximal effect; on the % scale 0 is the no-effect control and ±100 the full control effect
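Parasite viability was followed by luminescence of a genomically integrated firefly luciferase. Cultures held 0.1% parasitemia at 2% hematocrit (final), incubated under 5% CO2 at 37 C.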
Pf growth 96h: P. falciparum growth inhibition at 96 hour, primary screen for plastid delayed-death inhibitors. AID 504834. Potency, µM (top dose mostly 28.7 µM), for inactives: at the highest dose activity change, negative = inhibition, most hits filed as inhibitors. hit rate 6.9% among 320,000. P. falciparum luciferase reporter growth, 96 h; further: potency means the concentration at half of the fitted maximal effect; on the % scale 0 is the no-effect control and ±100 the full control effect
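Two-generation exposure (96 h) targets delayed-death phenotype. Reporter parasites carrying integrated firefly luciferase, in red cells at 2% hematocrit and 0.05% parasitemia final, kept at 37 C, 5% CO2; luminescence loss indicates inhibition.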
Cycloheximide cs: affects cycloheximide protein synthesis inhibition readout, counter-screen | cell reporter, cycloheximide protein synthesis inhibition counterscreen | max response, % | hit rate 12% among 300,000 | AID 2314; in the data active means max response mostly above about 13%, no sharp cut-off; inactive means mostly below about 14%; further: read at 38.3 µM for the half of the compounds with a filed dose; 0% is about no effect
* = called active by the depositor; i = inactive; ? = inconclusive; / = no result shown; + = active, no number; [ ] = another dose, or the depositor's remark. Unless noted, the call rests on the fitted dose curve; in most records, active means well fitted inhibition curve with a large enough effect; inconclusive means small, poorly fitted or top-dose-only effect, or another doubt; inactive means no such curve, though single readings can be large or run the other way.

SMILES	Shiga toxin inh	HCMV antiviral	Pf growth 48h	Pf growth 96h	Cycloheximide cs
COc1ccccc1CNC(=O)C(NC(=O)c1ccccc1)C(C)C (centres undefined)	21.7	7.1	13.1µM*	-4.6%	0.6
CCCNC(=O)c1csc(Nc2cccc3ccccc23)n1	/	79.3	9.28µM*	6.57µM*	-2.4
COc1ccc(NC(=O)C2Cc3c(-c4ccc(NC(C)=O)cc4)ccnc3O2)cn1 (centres undefined)	/	13.1	/	/	/
CCOc1cc(C(=O)Nc2ccc(NC(=O)c3cc4ccccc4o3)c(OC)c2)cc(OCC)c1OCC	/	4.3	/	/	/
Cc1nnc(SCC(=O)Nc2ccc(Br)cc2)[nH]c1=O	/	-22.8	/	/	/
COC(=O)CCNCCSc1nnc(-c2ccco2)n1Cc1ccccc1	-7.7	-31.3	-13.0%	-9.3%	-4.5
Cn1c(N/N=C/c2cccs2)cc(=O)n(C)c1=O	22.0	35.3	/	-6.3%	20.9*
CC1(C)O[C@@H]2C[C@H]3[C@H]4C[C@H](F)C5=CC(=O)C=C[C@@]5(C)[C@@H]4[C@H](O)C[C@]3(C)[C@]2(C(=O)CO)O1	/	/	-10.4%[12.8 µM]	-24.1%[12.8 µM]	/
O=C(c1cc(COc2ccc(F)cc2Cl)on1)N1CC2C[C@@H]3CC1C[C@H](C2)C3	101.8*	113.8	31.2%	-15.9%	30.4*
O=C(COc1ccc(F)cc1)NC1CC(=O)N(c2ccc3c(c2)OCCO3)C1 (centres undefined)	/	-107.7*	/	/	/
CC(=O)Nc1ccc2c(c1)ncn2C	-3.7	35.3	29.6%	-19.9%	-2.1
O=C1C=CC(=C(c2ccc(O)cc2)c2ccc(O)cc2)C=C1	/	-100.1*	7.38µM*	7.38µM*	/
CC(C)c1cnc2c(c1SCC(=O)Nc1ccccc1C(F)(F)F)c(=O)n(C)c(=O)n2C	/	-37.6	/	/	/
CC1NC(=S)N(C2CCCCC2)C1=O (centres undefined)	19.4	-27.1	29.1%	4.65µM*	4.8
COC(=O)c1ccc(-c2nc3ccc(C)cc3o2)cc1	154.0*	102.2	/	?	76.2*
COc1ccc(CN(C(=O)c2ccc(C)cc2)c2cccc(N)c2)cc1	/	-15.9	?	?	/
Cc1ccc(S(=O)(=O)N2[C@@H](c3ccc(Cl)cc3)C(C(=O)O)=CC[C@H]2c2ccc(Cl)c(Cl)c2)cc1	/	-64.4*	?	?	/
O=C(/C=C/c1ccccc1)NCCOc1ccccc1	76.8*	-35.1	38.5%	24.1%	39.4*
Fc1ccccc1CNCCC(Cc1ccccc1)c1ccc2c(c1)OCO2 (centres undefined)	-7.1	?	?	-13.8%	-6.2
Clc1ccc(-c2nc(CSc3ccccn3)cs2)cc1	/	2.9	/	/	/
COc1ccccc1N1CCN(Cc2cc(=O)oc3cc(C)cc(C)c23)CC1	/	-12.7	/	/	/
Cn1c(=O)cc(SCC(=O)NCCC2=CCCCC2)c2cc(Cl)ccc21	-4.9	-23.3	22.9%	?	0.9
CCc1ccc(/C(C)=N/NC(=O)c2c[nH]c3ccccc23)s1	19.2	75.0	?	17.7%	17.9*
COCCN(Cc1ccc(C)c(Br)c1)S(=O)(=O)c1ccc2[nH]c(=O)ccc2c1	/	-5.7	/	/	/
Cc1ccc(SCC(=O)c2ccc[nH]2)cc1	78.6*	9.8	106.7%	131.7%	35.2*
SMILES	Shiga toxin inh	HCMV antiviral	Pf growth 48h	Pf growth 96h	Cycloheximide cs
CC(C)c1ccc(OCC(=O)Nc2ccc3oc(=O)ccc3c2)cc1	2.9	-33.4	-14.3%	3.29µM*	-3.1
Cc1nnc(NC(=O)c2sc3ccccc3c2Cl)s1	-20.9	18.7	-25.8%	-26.3%	10.7
CN1CCN(c2ccccc2NC(=O)c2ccc(-c3ccc(Br)cc3)o2)CC1	16.7	/	13.1µM*	4.1%	-3.6
COc1ccc(-c2nc3ccc([N+](=O)[O-])cc3[nH]2)cc1	57.5*	43.8	185.5%	?	60.1*
Cc1cc(NC(=O)c2cc(-c3ccccc3Cl)nc3ccccc23)no1	-8.5	?	13.1µM*	?	-3.6
CCc1ccccc1N(C(=O)c1snc(C(N)=O)c1N)C(C(=O)NCC1CCCO1)c1ccc(N(C)C)cc1 (centres undefined)	-3.9	?	?	159.5%	-10.4
COc1ccc(C(=O)C2CCCN(Cc3cn(C)nc3-c3ccccc3)C2)cc1F (centres undefined)	-6.2	-8.7	?	9.28µM*	-3.1
CCOc1ccc(S(=O)(=O)N(CC(=O)NCc2ccccc2OC)c2ccccc2)cc1	/	-61.8*	/	/	/
COC(=O)N1[C@H](C)C=C[C@]1(Cc1ccccc1)C(=O)O	9.2	-5.9	34.1%	10.0%	-4.1
O=C(NCC(c1ccco1)N1CCc2ccccc21)C(=O)Nc1ccccc1F (centres undefined)	/	?	?	14.2%	/
COc1cc(C(=O)OCc2cc(=O)oc3c(C)c(C)ccc23)ccc1OC(F)F	19.3	-64.9*	20.8%	36.4%	-5.1
C=CCC(CC)C(=O)NC(=O)N1CCCc2ccccc21 (centres undefined)	30.5*	72.5	0.0%	-6.0%	7.4
CC(CN1CCN(CCOCCO)CC1)CN1c2ccccc2Sc2ccc(Cl)cc21 (centres undefined)	/	-21.0	/	/	/
COC(=O)C1(C(=O)OC)c2ccccc2N(S(=O)(=O)c2ccc(C)cc2)C1CC(=O)c1ccccc1 (centres undefined)	/	64.9	/	/	/
C/C(=N/Nc1ccc(C)cc1)C1(C)N(O)C(C)(C)C(c2ccco2)=[N+]1[O-] (centres undefined)	35.8	-27.6	28.0%	137.5%	16.8*
COc1ccc(C2CC(=O)c3cc(-c4nc(-c5ccc(C)cc5)cs4)c(=O)[nH]c3C2)cc1 (centres undefined)	/	16.4	/	/	/
CC[N+](CC)(CC)CCOc1ccc(/C=C/c2ccccc2)cc1	/	-99.1*	0.294µM*	0.738µM*	/
O=C(Nc1nnc(-c2ccc3c(c2)CCCC3)o1)c1ccccc1	+	-3.8	?	?	20.2*
CCC(=O)[C@@]1(C)[C@H](C)C[C@H]2[C@@H]3CCC4=CC(=O)C=C[C@]4(C)[C@H]3[C@@H](O)C[C@@]21C	/	5.9	2.33µM*	5.0%	/
COC(=O)c1ccc(COc2ccccc2/C=N/O)o1	30.7	-33.4	-9.4%	124.2%	6.1
O=C(/C=C/Nc1ccc(F)cc1)c1ccc(Br)cc1	116.0*	75.3	i	2.6%	29.6*
COc1ccccc1NC(=O)Nc1ccc(-n2ccc(C(F)(F)F)n2)cc1	123.2*	-7.7	?	?	42.3*
Cc1ccc(S(=O)(=O)c2nc(S(C)(=O)=O)sc2N2CCCC2)cc1	-0.8	-24.4	1.0%	?	-2.5
CCOC(=O)c1c(C)[nH]c(C(=O)C(C)OC(=O)c2cccc(OCc3c(C)noc3C)c2)c1C (centres undefined)	28.7	25.6	-24.2%	0.8%	16.7*
O=C(Nc1ccc(C(=O)N2CCCc3ccccc32)cc1)c1cccs1	11.8	43.0	-27.3%	-28.4%	-0.8
CCc1cc2c(cc3c(=O)n(CCCC(=O)NCc4cccc(Br)c4)ncn32)s1	/	7.3	/	/	/
O=C(CN(Cc1ccc2c(c1)OCO2)C(=O)c1cnsn1)NC1CCCC1	-18.6	7.8	6.5%	33.6%	-6.7
